In PubChem BioAssay (NCATS):
Results filed as inconclusive are left out. A call without a number means that no potency is given here. Activity calls are given as the source filed them. Unless noted, calls follow the shape of the full dose curve.

Columns and labels:
[1] = qHTS to identify inhibitors of the type 1 interferon - major histocompatibility complex class I in skeletal muscle: primary screen against the NCATS Pharmaceutical Collection (AID 1347407; active = well fitted curve in the direction sought with a large enough effect; an effect the other way counts as inactive or inconclusive;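 also: luminescence of HiBiT knocked into endogenous HLA-B as interferon-induced MHC class I level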); conditions: human skeletal muscle cells, IFN-b-induced MHC-I HiBiT luminescence, 24 h; series mostly up to 45.9 µM
Summary of the method: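 Compounds […] were added to CRISPR-engineered HLA-B-HiBiT C25cl48 human myoblasts with 4.0 ng/ml IFN-beta. After 24 hrs at 37 C, cells were lysed and HiBiT luminescence measured.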

[2] = biological target: Protein phosphatase 1D (Homo sapiens) (UniProt O15297); experiment: RapidFire Mass Spectrometry qHTS Assay for Modulators of WT P53-Induced Phosphatase 1 (WIP1) (AID 1347424; active = well fitted curve in the direction sought with a large enough effect; an effect the other way counts as inactive or inconclusive;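 also: amount of dephosphorylated VEPPL-S-QETFS peptide product formed by WIP1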); conditions: WIP1 dephosphorylation of phosphopeptide, RapidFire MS; series mostly up to 63 µM
Protein phosphatase 1D (Homo sapiens), sequence (O15297 whole entry, looked up): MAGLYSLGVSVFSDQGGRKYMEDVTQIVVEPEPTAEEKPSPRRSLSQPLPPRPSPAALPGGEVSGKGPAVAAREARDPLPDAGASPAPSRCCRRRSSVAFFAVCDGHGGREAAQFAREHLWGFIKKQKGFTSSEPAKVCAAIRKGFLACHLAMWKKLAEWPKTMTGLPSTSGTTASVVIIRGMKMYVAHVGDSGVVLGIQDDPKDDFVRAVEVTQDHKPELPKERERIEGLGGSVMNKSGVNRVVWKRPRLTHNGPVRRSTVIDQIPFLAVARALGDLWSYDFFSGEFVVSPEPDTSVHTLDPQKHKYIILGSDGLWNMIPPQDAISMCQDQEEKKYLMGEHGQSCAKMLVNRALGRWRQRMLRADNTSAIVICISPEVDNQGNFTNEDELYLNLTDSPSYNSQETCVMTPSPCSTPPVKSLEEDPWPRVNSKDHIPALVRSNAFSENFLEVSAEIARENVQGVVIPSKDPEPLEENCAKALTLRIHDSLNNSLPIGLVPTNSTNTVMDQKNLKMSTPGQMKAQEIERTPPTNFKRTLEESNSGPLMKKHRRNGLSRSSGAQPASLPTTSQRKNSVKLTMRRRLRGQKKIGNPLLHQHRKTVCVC
Summary of the method: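 10 nM WIP1 + cpd, 1 h RT; + 2 uM VEPPL-pS-QETFS, 5 min RT; stop 0.5% formic acid; labelled product standard 1 uM; RapidFire MS. Buffer 50 mM Tris pH 7.5, 30 mM MgCl2, 1 mM TCEP.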

[3] = biological target: Protein phosphatase 1D (Homo sapiens) (UniProt O15297); experiment: Rhodamine-PBP qHTS Assay for Modulators of WT P53-Induced Phosphatase 1 (WIP1) (AID 1347425; active = well fitted curve in the direction sought with a large enough effect; an effect the other way counts as inactive or inconclusive); conditions: recombinant WIP1, Rhodamine-PBP phosphate fluorescence, real-time; series mostly up to 57.5 µM
Summary of the method: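 Steps: enzyme with Rh-PBP sensor and compounds, room-temperature incubation of 1 hr, baseline read, addition of VEPPL-pS-QETFS (10 uM final), kinetic fluorescence reads at 525/598 nm. Activity equals final minus baseline signal.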

[4] = Validation qHTS assay for inhibitors of Activation Induced Cytidine Deaminase (AID): UDG Counterscreen signal (AID 1347427; active = well fitted curve in the direction sought with a large enough effect; an effect the other way counts as inactive or inconclusive); conditions: biochemical UDG counterscreen, fluorescence signal; series mostly up to 115 µM
Summary of the method: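 Counterscreen read of UDG activity (2 U/mL, 4/3x) in the FRET deamination format with AID (1 uM, 4/3x), DJC20/DJC23 substrates (250 nM, 4x), 4 h at room temperature. NaOH stop, fluorescence at 560 ex/665 em.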

[5] = biological target: Single-stranded DNA cytosine deaminase (Homo sapiens) (UniProt Q9GZX7); experiment: Validation qHTS assay for inhibitors of Activation Induced Cytidine Deaminase (AID): AID signal (AID 1347429; active = well fitted curve in the direction sought with a large enough effect; an effect the other way counts as inactive or inconclusive); conditions: Recombinant AID, FRET ssDNA deamination with UDG, fluorescence; series mostly up to 115 µM
Single-stranded DNA cytosine deaminase (Homo sapiens), sequence (Q9GZX7 whole entry, looked up): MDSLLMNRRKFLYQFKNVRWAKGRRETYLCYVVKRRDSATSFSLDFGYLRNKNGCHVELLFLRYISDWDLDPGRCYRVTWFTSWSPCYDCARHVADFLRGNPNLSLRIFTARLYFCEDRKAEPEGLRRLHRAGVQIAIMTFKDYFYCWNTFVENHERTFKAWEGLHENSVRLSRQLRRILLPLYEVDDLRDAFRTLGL
Summary of the method: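 FRET deamination assay: 1 uM AID (4/3x stock) with UDG, compound up to 114 uM, then 250 nM DJC20/DJC23 substrate (4x stock) for 4 hr at room temperature. NaOH added, 30 min; fluorescence read 540/590 nm.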

[6] = Primary qHTS for inhibitors of SARS-S pseudo-typed particle cell entry (AID 1479145); conditions: SARS-S pseudotyped particle cell entry, luciferase reporter; series mostly up to 57.1 µM; also: nearly all actives have a fitted effect of over 45% in size; also: potency is read from the fitted curve at half-maximal effect

For `C=C1C[C@@H]2[C@H](CC[C@]3(C)C(=O)CC[C@@H]23)[C@@]2(C)C=CC(=O)C=C12`, the Potency [1] was “inactive”, the Potency [2] was “inactive” and the outcome [3] was “inactive”.
In the case of `CCCC(C)(COC(N)=O)COC(=O)NC(C)C` (stereo not drawn), the Potency [1] is reported as “inactive”, the Potency [2] is reported as “inactive” and the outcome [3] is reported as “inactive”. The outcome [4] was “inactive” and the outcome [5] was “inactive”.
With `Oc1ccccc1-c1ccccc1` the Potency [1] was “inactive”, the Potency [2] was “inactive” and the outcome [3] was “inactive”.
With `N[C@@H]1C[C@H]1c1ccccc1` the Potency [1] was “inactive”, the Potency [2] was “inactive” and the outcome [3] was “inactive”. The Potency [6] was “inactive”.
With `CC1(C)O[C@@H]2[C@@H](CO[C@@]3(COS(N)(=O)=O)OC(C)(C)O[C@@H]23)O1` the Potency [6] was “inactive”.
For `CO[C@H]1C=CO[C@@]2(C)Oc3c(C)c(O)c4c(O)c(c(/C=N/N5CCN(C)CC5)c(O)c4c3C2=O)NC(=O)/C(C)=C\C=C[C@H](C)[C@H](O)[C@@H](C)[C@@H](O)[C@@H](C)[C@H](OC(C)=O)[C@@H]1C`, the Potency [6] was “inactive”.
With `NC(=O)NO` the Potency [6] was “inactive”.
For `Cc1ccccc1N1C(=O)c2cc(S(N)(=O)=O)c(Cl)cc2NC1C` (stereo not drawn), the Potency [6] was “inactive”.
For `Nc1cccc2c1CN(C1CCC(=O)NC1=O)C2=O` (stereo not drawn), the Potency [6] was “inactive”.
With `COc1c(C)c2c(c(O)c1C/C=C(\C)CCC(=O)O)C(=O)OC2` the Potency [6] was “inactive”.
In the case of `Cc1[nH]c(=O)c(C#N)cc1-c1ccncc1`, the Potency [6] is reported as “inactive”.
For `CC(=O)Nc1nnc(S(N)(=O)=O)s1`, the Potency [6] was “inactive”.
For `Cc1ccc(NC(=O)c2ccc(CN3CCN(C)CC3)cc2)cc1Nc1nccc(-c2cccnc2)n1`, the Potency [6] was 12.6 µM (active).
For `NC(=Nc1ccccc1)Nc1ccccc1`, the Potency [6] was “inactive”.
For `CC1=NS(=O)(=O)c2cc(Cl)ccc2N1`, the Potency [6] was “inactive”.
In the case of `CN1CCN(CCCN2c3ccccc3Sc3ccc(Cl)cc32)CC1`, the Potency [6] is reported as 22.4 µM (active).
For `CC(=O)N[C@@H](CS)C(=O)O`, the Potency [6] was “inactive”.
For `NS(=O)(=O)c1cc2c(cc1Cl)NC=NS2(=O)=O`, the Potency [6] was “inactive”.
With `Cc1cn[nH]c1` the Potency [6] was “inactive”.
In the case of `CC[C@]1(O)C[C@H]2CN(CCc3c([nH]c4ccccc34)[C@@](C(=O)OC)(c3cc4c(cc3OC)N(C=O)[C@H]3[C@@](O)(C(=O)OC)[C@H](OC(C)=O)[C@]5(CC)C=CCN6CC[C@]43[C@@H]65)C2)C1`, the Potency [6] is reported as “inactive”.
For `CC(=O)Oc1cc2c(s1)CCN(C(C(=O)C1CC1)c1ccccc1F)C2` (stereo not drawn), the Potency [6] was “inactive”.
In the case of `CCOc1ccc2ccccc2c1C(=O)N[C@@H]1C(=O)N2[C@@H]1SC(C)(C)[C@@H]2C(=O)O`, the Potency [6] is reported as “inactive”.
With `CCN1CCN(C(=O)N[C@@H](C(=O)N[C@@H]2C(=O)N3C(C(=O)O)=C(CSc4nnnn4C)CS[C@H]23)c2ccc(O)cc2)C(=O)C1=O` the Potency [6] was “inactive”.
In the case of `Cc1nc(-c2ccc(OCC(C)C)c(C#N)c2)sc1C(=O)O`, the Potency [6] is reported as “inactive”.
For `O=C1OCCN1/N=C/c1ccc([N+](=O)[O-])o1`, the Potency [6] was “inactive”.
For `Cc1cn([C@H]2C=C[C@@H](CO)O2)c(=O)[nH]c1=O`, the Potency [6] was “inactive”.
In the case of `CCCc1cc(=O)[nH]c(=S)[nH]1`, the Potency [6] is reported as “inactive”.
In the case of `COCCCOc1cc(C[C@@H](C[C@H](N)[C@@H](O)C[C@H](C(=O)NCC(C)(C)C(N)=O)C(C)C)C(C)C)ccc1OC`, the Potency [6] is reported as “inactive”.
In the case of `Cc1ncc([N+](=O)[O-])n1CCO`, the Potency [6] is reported as “inactive”.
In the case of `CN(N=O)C(=O)N[C@@H]1[C@@H](O)[C@H](O)[C@@H](CO)O[C@@H]1O`, the Potency [6] is reported as “inactive”.
For `O=NN(CCCl)C(=O)NCCCl`, the Potency [6] was “inactive”.
For `NNCCc1ccccc1`, the Potency [6] was “inactive”.
For `O=C(C1CCCCC1)N1CC(=O)N2CCc3ccccc3C2C1` (stereo not drawn), the Potency [6] was “inactive”.
In the case of `C[N+]1(C)CCC(OC(=O)C(O)(c2ccccc2)C2CCCC2)C1` (stereo not drawn), the Potency [6] is reported as “inactive”.
In the case of `Cc1onc(-c2c(Cl)cccc2Cl)c1C(=O)N[C@@H]1C(=O)N2[C@@H]1SC(C)(C)[C@@H]2C(=O)O`, the Potency [6] is reported as “inactive”.
In the case of `CCC1(c2ccccc2)C(=O)NCNC1=O`, the Potency [6] is reported as “inactive”.
For `Cn1cc[nH]c1=S`, the Potency [6] was “inactive”.
In the case of `CNCCc1ccccn1`, the Potency [6] is reported as “inactive”.
For `Nc1nc(F)nc2c1ncn2[C@@H]1O[C@H](CO)[C@@H](O)[C@@H]1O`, the Potency [6] was “inactive”.
In the case of `CC(C)(C)C(=O)OCOP(=O)(COCCn1cnc2c(N)ncnc21)OCOC(=O)C(C)(C)C`, the Potency [6] is reported as “inactive”.
In the case of `CC(C)Oc1ccc2c(=O)c(-c3ccccc3)coc2c1`, the Potency [6] is reported as “inactive”.
With `CC(=O)[C@]1(O)Cc2c(O)c3c(c(O)c2[C@@H](O[C@H]2C[C@H](N)[C@H](O)[C@H](C)O2)C1)C(=O)c1ccccc1C3=O` the Potency [6] was 8.91 µM (active).
